We go through 50 compounds from PubChem BioAssay AID1347048 (National Center for Advancing Translational Sciences (NCATS), 2019).

Each structure is given as a SMILES string. Out of some 76,000 compounds screened, about 1,200 (1.6%) were called active. Entries that show only a call come without a potency. Another 4% or so got no clear call; they are omitted. This is one part of a sample in which actives are shown more often than they occur. Calls come from the whole dose curve.
Potency is the fitted concentration of half-maximal effect.

Atrial natriuretic peptide receptor 1 (Homo sapiens), sequence (P16066 whole entry, looked up): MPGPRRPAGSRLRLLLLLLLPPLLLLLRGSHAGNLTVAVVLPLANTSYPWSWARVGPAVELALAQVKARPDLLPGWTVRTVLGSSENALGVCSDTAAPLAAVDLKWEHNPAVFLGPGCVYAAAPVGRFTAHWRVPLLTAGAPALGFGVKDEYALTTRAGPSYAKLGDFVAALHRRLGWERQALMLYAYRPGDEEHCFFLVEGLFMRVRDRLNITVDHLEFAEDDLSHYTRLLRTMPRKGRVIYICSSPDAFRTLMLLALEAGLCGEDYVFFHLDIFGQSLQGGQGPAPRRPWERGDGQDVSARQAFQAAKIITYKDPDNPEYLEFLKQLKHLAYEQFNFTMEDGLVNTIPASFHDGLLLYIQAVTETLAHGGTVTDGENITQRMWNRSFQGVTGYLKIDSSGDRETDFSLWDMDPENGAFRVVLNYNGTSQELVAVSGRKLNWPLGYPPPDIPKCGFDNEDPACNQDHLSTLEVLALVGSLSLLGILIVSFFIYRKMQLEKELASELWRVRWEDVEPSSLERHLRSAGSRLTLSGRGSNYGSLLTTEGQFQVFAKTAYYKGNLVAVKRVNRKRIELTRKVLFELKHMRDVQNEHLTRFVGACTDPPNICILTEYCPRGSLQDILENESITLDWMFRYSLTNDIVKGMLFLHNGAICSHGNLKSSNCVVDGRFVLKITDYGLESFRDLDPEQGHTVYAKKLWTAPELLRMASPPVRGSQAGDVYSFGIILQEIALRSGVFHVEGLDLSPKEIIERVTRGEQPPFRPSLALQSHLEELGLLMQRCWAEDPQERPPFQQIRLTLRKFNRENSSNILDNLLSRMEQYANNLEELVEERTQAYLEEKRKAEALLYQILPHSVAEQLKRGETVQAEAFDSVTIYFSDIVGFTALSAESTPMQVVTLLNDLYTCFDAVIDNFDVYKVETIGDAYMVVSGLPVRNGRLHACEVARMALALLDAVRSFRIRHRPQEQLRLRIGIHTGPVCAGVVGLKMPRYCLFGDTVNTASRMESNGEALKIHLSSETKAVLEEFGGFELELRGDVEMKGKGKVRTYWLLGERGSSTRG

In the assay the target is Atrial natriuretic peptide receptor 1 (Homo sapiens) (UniProt P16066). In words: Natriuretic polypeptide receptor (hNpr1) antagonism - Primary qHTS. Note: nearly all actives have a fitted effect of over 60% in size. Particulars: HEK293 hNpr1 GloSensor cGMP, ANP-stimulated luminescence; series mostly up to 46.3 µM. The source says:
Pruritus or itch, is an irritating skin sensation that creates a need to scratch, and ranges from mildly unpleasant and passing to acute and persistent sensations. […] Conventional treatments include topical anti-inflammatory agents, anti-histamines, and emollients, which are aimed at managing the itchy sensation and not the underlying disease. The treatment of pruritus remains a diagnostic and therapeutic challenge. Neurotransmission in the spinal cord from primary pruriceptors to second order neurons is a necessary step that eventually results in the sensation of itch. At this synapse, primary pruriceptors use the neuropeptide natriuretic polypeptide B (NppB) to activate its cognate receptor Natriuretic polypeptide receptor 1 (Npr1) on second order neurons. Inhibition of this step is a new potential strategy to inhibit acute and chronic itch. In order to identify small molecular compounds that can inhibit the Npr1 receptor we developed a high-throughput assay to probe inhibition of the receptor guanylate cyclase Npr1. The assay was designed taking advantage of Promega's GloSensor[TM] technology (Fan, F. et al. 2008). It involves the expression of a cyclic guanosine monophosphate (cGMP) biosensor, comprised of a firefly luciferase variant that was coupled to the cGMP binding domain of human phosphodiesterase 5A, and loading of cells with a cell-permeable luciferase substrate to monitor cGMP production by Npr1 in real time in live cells. In detail, we generated human embryonic kidney 293 cells stably expressing the human Npr1 and the cGMP GloSensor[TM] pGS-40F. Stimulating these cells with the Npr1 agonists human NppA or NppB, luciferase-induced light production could be detected in a dose-dependent manner. We also generated HEK293 cells stably expressing human Npr2 and pGS-40F and cells only expressing pGS-40F to conduct secondary counter screens. In these cells, NppC or sodium nitroprusside were used to stimulate Npr2 or soluble guanylate cyclase which is endogenously expressed in HEK293 cells, respectively. REFERENCE F. Fan, B. F. Binkowski, B. L. Butler, P. F. Stecha, M. K. Lewis, K. V. Wood, Novel genetically encoded biosensors using firefly luciferase. ACS Chem. Biol., 2008, 3: 346-351 .
PROTOCOL TABLES (as described by Inglese J, Shamu CE and Guy RK. 2007) SEQUENCE No. (e.g., 1, 2, 3, etc.); […] (e.g., Cells, Incubation, Reagent, etc.); VALUE and DESCRIPTION. GLOSENSOR PROTOCOL 1. Cells. Seed 1500 HEK293 cGMP-sensor cells expressing hNpr1 per well in 4uL into Greiner 1536-well white/solid bottom high base, tissue culture-treated plates. 2. Incubation. Incubate plated cells at 37C in 5% CO2, 95% RH overnight. 3. Reagent. Add 1uL per well GloSensor reagent from Promega (2% final concentration) or CO2 independent media vehicle control to respective columns of Greiner 1536-well plates. 4. Incubation. Incubate plated cells at room temperature for 2 h, protect from light. 5. Compounds. Library compounds and A-71915 control added at 23 nL per well, transferred by Pin Tool. 6. Incubation. Incubate plated cells for 30 min. at room temperature, protect from light. 7. Detector. GloSensor baseline pre-read luminescence measured using CCD-based camera (Viewlux). 8. Compound. Add 1uL of hNppA peptide to 0.1 nM final concentration to stimulate hNpr1 or CO2 independent media as vehicle control. 9. Incubation. Incubate treated cells at room temperature for 20 min., protect from light. 10. Detector. GloSensor post-hNppA luminescence measured using CCD-based camera (Viewlux). NOTES (numbers refer to Sequence numbers above) 1. HEK293 cells expressing hNpr1 and GIP/pGS-40F grown to 85-95% confluence (48-72 h) in T175 culture flasks (CO2 independent media supplemented with 10% FBS, 1% Pen/Strep antibiotics and 1 ug/mL puromycin). Trypsinize and harvest cells from T175 culture flasks and filter through 40 um cell strainer. Cells counted with Invitrogen Countess (30,000,000 - 50,000,000 cells/flask). […]
For the compound `CC(C)c1cc(C(=O)N2CCC(n3cc(-c4ccccn4)nn3)CC2)n(C)n1`, the Potency was 10 µM (active).
As to `COc1cccc(CN2Cc3nc(-c4cc(F)cc(F)c4)ccc3OCC2=O)c1`, the Potency result was “inactive”.
On to `c1ccc(CO[C@@H]2CO[C@H]3[C@@H]2OC[C@@H]3n2nnnc2SCc2ccco2)cc1`, for which the Potency is 22.4 µM (active).
With `CN(C)c1cccc(-c2cnc(Nc3ccc(N4CCOCC4)cc3)c3c2CCO3)c1` the figure was 25.1 µM (active).
On to `Cc1ccccc1-c1cn[nH]c1C1CCN(C(=O)CCCn2cnnn2)CC1`, for which the Potency result is “inactive”.
With `Cc1cccc(OCC(=O)N2CCN(c3cc(C(F)(F)F)nc(C)n3)CC2)c1`, the Potency result was “inactive”.
As to `CC(=O)NC1(C)CN(Cc2ccc(-c3ccc4c(ccn4C)c3)s2)C1`, the Potency was 8.91 µM (active).
With `O=C(c1ccoc1)N1CCN(c2cc(-c3ccc(Cl)cc3)[nH]n2)CC1` the entry was “inactive”; with `O=C(Nc1ccc(F)cc1)c1ccc2ccnn2c1`, “inactive”; with `OC1(Cc2cc(-c3ccccc3)no2)CCN(c2ncncn2)CC1`, 3.55 µM (active).
To `COCc1ccc2c(c1)c(OC(C)(C)C(=O)N1CCN(C)CC1)nn2Cc1cccnc1` belongs “inactive”.
On to `CN(C)Cc1nnc(C2CC(NC(=O)c3cn4cccnc4n3)C2)n1C` (stereo not given), for which the Potency entry was “inactive”.
As to `CN1CCN(Cc2ccc(Nc3ncc(-c4cccnc4)c4c3OCC4)cc2)CC1`, the Potency result was “inactive”.
To `COc1ccc(CC(=O)N2CCC(Cc3nc(C(C)C)no3)CC2)cc1Cl` belongs “inactive”.
For the compound `O=C(Nc1ccc(-c2nnc3n2CCCC3)cc1)c1ccsc1`, the Potency result was “inactive”.
With `COc1ccc2nc([C@H]3CCN(Cc4ccc(NC(C)=O)cc4)C3)[nH]c2c1` the entry was “inactive”; with `CCCn1cnc2c1CN(S(=O)(=O)Cc1ccccc1)[C@H](C(=O)OC)C2`, “inactive”.
To `Cc1ccc(C2=NC3(CCN(C(=O)c4ccc(C#N)cc4)CC3)ON2)cc1` belongs “inactive”; to `O=C(c1ccccc1)N1CCOc2ccc(CN3CCc4ccccc4C3)cc2C1`, “inactive”.
With `CCOc1ccc(CN2CCC(N3CCCC(C(=O)NC4CC4)C3)CC2)cc1` (stereo not given) the entry was “inactive”.
For the compound `COc1ccccc1Nc1ncc2c(n1)CN(C(=O)COc1ccccc1)CCN2`, the Potency result is “inactive”.
In the case of `CC(Cn1cncn1)Nc1nc(-c2ccncc2)nc2c1cnn2C` (stereo not given), the Potency entry is “inactive”.
To `OCC1(CN2CCCC2)CCN(Cc2cccc(Cn3cccn3)c2)CC1` belongs “inactive”.
With `COc1ccc(C(=O)N2CCC3(CC2)NC(=O)N(c2ccc(F)cc2)N3)cc1OC` the entry was “inactive”; with `COc1ccccc1-c1cc(-c2cn[nH]c2)c2cncn2c1`, “inactive”.
With `O=C(Cc1c[nH]c2ncc(-c3ccccc3F)cc12)N1CCOCC1` the figure was 25.1 µM (active); with `O=C(C1CCOCC1)N1CCOC[C@H](Oc2ccccc2)C1`, “inactive”; with `CCc1nc(-c2c3n(c(=O)n(CCc4ccc(OC)cc4)c2=O)CCCC3)no1`, “inactive”.
Consider `COc1ccc(-c2cc(N3CCN(C(=O)c4cc(OC)cc(OC)c4)CC3)n[nH]2)cc1`, for which the Potency entry is “inactive”.
With `Cc1nn(-c2cccc(Br)c2)c(C)c1[C@@H]1C=C[C@@H](NC(=O)CC2(CC(=O)O)CCCC2)C1` the entry was “inactive”; with `Cc1ccc(-c2nnc(C3CN(C(=O)CCc4ccccc4)CC34CCOCC4)o2)cc1` (stereo not given), “inactive”; with `CCCNc1cc(N2CCC(CCC(=O)NCc3ccc(Cl)cc3)CC2)ncn1`, “inactive”.
On to `O=C1N(Cc2ccc(F)cc2)C[C@H]2CN(Cc3ccncc3F)CCN12`, for which the Potency result was “inactive”.
For the compound `COc1ccc(-c2cn3c(n2)CO[C@@H](CNCc2ccc(F)c(F)c2)C3)cc1`, the Potency entry is “inactive”.
Turning to `COc1ccc(OCC2(C)COc3ccc(C(=O)Nc4cccnc4)cc3N2)cc1` (stereo not given), the Potency was 25.1 µM (active).
Turning to `Cc1nn(Cc2ccccc2)c(C)c1[C@@H]1C=C[C@@H](NC(=O)NC2CCCCC2)C1`, the Potency entry is “inactive”.
With `CC(C)c1noc(-c2cn(C3CCN(C(=O)c4cccc(C#N)c4)CC3)nn2)n1` the entry was “inactive”; with `Oc1ccc(-c2ccc(-c3nc(CCc4ccccc4)no3)cn2)cc1`, “inactive”; with `CCNc1cc(N2CCC(CCC(=O)N3CCc4ccccc4C3)CC2)ncn1`, 11.2 µM (active).
With `COc1ccc(CN2C(=O)COC[C@H]2C(=O)Nc2ccc(C(C)C)cc2)c(OC)c1` the entry was “inactive”; with `Cc1cc(F)ccc1NC(=O)CCC1CCCN(C(=O)c2ccc(Cl)s2)C1` (stereo not given), “inactive”; with `COc1ccc(CC(=O)N2CCC3(CC2)CC(O)CCO3)cc1OC` (stereo not given), “inactive”.
Turning to `COc1cccn(CC(=O)N(C)Cc2csc(C(C)C)n2)c1=O`, the Potency result was “inactive”.
With `CS(=O)(=O)N1C[C@H]2CCN(C(=O)c3cc(F)ccc3Cl)C[C@H]21` the entry was “inactive”.
To `CN(CCc1cn[nH]c1)c1ccc(-c2nc(-c3ccccc3F)no2)cn1` belongs 8.91 µM (active).
`CCC(C)NC(=O)CN1C(=O)NC2(CCC(C(C)(C)C)CC2)C1=O` (stereo not given): the Potency result was “inactive”.
Take `COc1ccc(CC(=O)N2CCC(Cc3nc(-c4ccccc4)no3)CC2)cc1OC`: the Potency is 10 µM (active).
To `COc1ccc(C2Cn3nnc(C(=O)N4CCN(C(=O)c5ccc(C)cc5C)CC4)c3CO2)cc1` (stereo not given) belongs 14.1 µM (active); to `Cc1noc(C)c1-c1cc(-c2cncnc2)cn2cncc12`, “inactive”.
As to `Cc1ccccc1CC(=O)N1CCC[C@H]1c1nc(-c2ccccc2Cl)no1`, the Potency entry is “inactive”.
